Laboratory results from ChEMBL document CHEMBL2218924, “A broad activity screen in support of a chemogenomic map for kinase signalling research and drug discovery” (Biochem J, 2013).

Target: Fibroblast growth factor receptor 2 (Homo sapiens) (UniProt P21802)
Conditions: at 10 µM

Fibroblast growth factor receptor 2 (Homo sapiens), sequence (P21802 22-821 limits assumed): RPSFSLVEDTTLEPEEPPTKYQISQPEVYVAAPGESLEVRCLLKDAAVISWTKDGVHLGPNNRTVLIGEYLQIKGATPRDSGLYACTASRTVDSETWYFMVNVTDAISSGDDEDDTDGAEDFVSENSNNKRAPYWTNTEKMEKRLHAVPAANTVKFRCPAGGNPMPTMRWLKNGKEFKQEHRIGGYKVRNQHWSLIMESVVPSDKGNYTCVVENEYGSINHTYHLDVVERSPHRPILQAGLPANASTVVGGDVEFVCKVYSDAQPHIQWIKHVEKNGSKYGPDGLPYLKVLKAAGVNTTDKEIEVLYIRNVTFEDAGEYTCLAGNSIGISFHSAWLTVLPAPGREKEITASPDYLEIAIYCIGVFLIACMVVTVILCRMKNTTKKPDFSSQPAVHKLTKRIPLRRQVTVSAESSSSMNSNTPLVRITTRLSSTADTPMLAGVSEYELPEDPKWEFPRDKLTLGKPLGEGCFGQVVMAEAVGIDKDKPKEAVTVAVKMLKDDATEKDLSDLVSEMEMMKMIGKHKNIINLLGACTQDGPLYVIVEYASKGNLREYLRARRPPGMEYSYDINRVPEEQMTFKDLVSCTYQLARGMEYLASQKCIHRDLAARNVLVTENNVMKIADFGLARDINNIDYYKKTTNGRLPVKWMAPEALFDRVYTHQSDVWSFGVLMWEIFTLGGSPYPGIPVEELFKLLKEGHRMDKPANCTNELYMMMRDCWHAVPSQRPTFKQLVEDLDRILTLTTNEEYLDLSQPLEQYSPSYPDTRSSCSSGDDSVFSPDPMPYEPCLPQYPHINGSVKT

Row | SMILES | residual activity
1 | COc1ccc(COc2ccc(Cc3cnc(N)nc3N)cc2OC)cc1 | 76%
2 | Nc1nc(Nc2ccc(S(N)(=O)=O)cc2)nn1C(=O)c1c(F)cccc1F | 7%
3 | Nc1n[nH]c2nc3ccccc3nc12 | 84%
4 | O=C(NC(NC(=S)Nc1ccc(F)c([N+](=O)[O-])c1)C(Cl)(Cl)Cl)C(c1ccccc1)c1ccccc1 (centres undefined) | 73%
5 | COc1ccc(CNC(=O)Nc2ncc([N+](=O)[O-])s2)cc1 | 78%
6 | COc1cc2nccc(Oc3ccc(NC(=O)Nc4cc(C)on4)c(Cl)c3)c2cc1OC | 5%
7 | N#C/C(=C\c1ccc(O)c(O)c1)C(=O)NCc1ccccc1 | 120%
8 | O=C1NC(=O)C(c2cn(CCCO)c3ncccc23)=C1c1cnccn1 | 81%
9 | CC(C)[C@H](CO)Nc1nc(Nc2cc(N)cc(Cl)c2)c2ncn(C(C)C)c2n1 | 22%
10 | COc1cc2ncnc(Nc3cccc(Cl)c3)c2cc1OC | 66%
11 | O=C(O)/C=C/c1cc(Br)c(Br)c(Br)c1Br | 94%
12 | NC(=O)c1ccc(-c2nc(-c3ccc4c(c3)OCCO4)c(-c3ccccn3)[nH]2)cc1 | 82%
13 | COc1ccc2c(c1)c(C1=C(c3c[nH]c4ccccc34)C(=O)NC1=O)cn2CCCN(C)C | 18%
14 | Nc1ncnc2[nH]nc(Nc3ccc(F)cc3)c12 | 60%
15 | O=C(CCCc1ccc(-c2ccccc2F)cc1)Nc1ccc(O)cc1 | 99%
16 | O=C1Nc2ccccc2/C1=C\c1c(Cl)[nH]c2ccccc12 | 79%
17 | CCCC(=O)Oc1ccc2[nH]c(C(=O)c3cc4ccccc4[nH]3)cc2c1 | 108%
18 | N#C/C(=C1/Nc2ccccc2S1)c1ccnc(NCCc2cccnc2)n1 | 45%
19 | CSc1nc(-c2ccc(F)cc2)c(-c2ccnc(NC(C)c3ccccc3)c2)[nH]1 (centres undefined) | 68%
